Assay results taken from PubChem BioAssay (NCATS).
Inconclusive results are not listed. A number with no mark means an inactive call. Active and inactive are the calls of the source. Calls follow the shape of the dose curve; as a rule, active = well fitted inhibition curve with a large enough effect; inconclusive = small, poorly fitted or top-dose-only effect; inactive = no such curve, though single readings can be large or run the other way.
Potency is read from the fitted curve at half-maximal effect.

Test: BET inhibitor-based combinations targeting novel dependencies in MECOM-rearranged (r) AML: HNT-34 cell line (AID 2202234); also: nearly all actives have a fitted effect of over 35% in size;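 as to viability (% of control): plate controls were vehicle wells for no effect and cell-free wells for full effect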
Settings: HNT-34 AML viability, CellTiter-Glo luminescence, 48 h; series mostly up to 46 µM; viability (% of control): at the top concentration
Method in brief: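 Each compound is tested in an 11-point concentration series against 500 seeded cells/well for 48 hr. The luminescent viability signal is normalized to DMSO and blank wells, then reduced to AUC and a cell-line-centred Z-AUC.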
For `Cc1cc(C)c(/C=C2\C(=O)Nc3ccccc32)[nH]1`, the Potency was 0.296 µM (active).
For `Cc1cc(Cl)ccc1OCCCC(=O)NO`, the Potency was 1.48 µM (active).
With `Clc1ccc(C(c2ccc(Cl)cc2)n2cc[n+](CC(OCc3ccc(Cl)cc3Cl)c3ccc(Cl)cc3Cl)c2)cc1` (centres undefined) the Potency was 9.34 µM (active).
In the case of `O=C1CCC(N2C(=O)c3ccccc3C2=O)C(=O)N1` (centres undefined), the “viability (% of control)” value is reported as 97.3%.
With `CC(C)Cc1ccc(C(C)C(=O)O)cc1` (centres undefined) the “viability (% of control)” value was 107%.
With `OC(CCN1CCCCC1)(c1ccccc1)C1CC2C=CC1C2` (centres undefined) the “viability (% of control)” value was 92.1%.
With `CS(=O)(=O)Nc1ccc([N+](=O)[O-])cc1Oc1ccccc1` the “viability (% of control)” value was 109%.
In the case of `Nc1nc(N)c(N=O)c(OCC2CCCCC2)n1`, the Potency is reported as 5.25 µM (active).
In the case of `Nc1nc2c(ncn2COCCO)c(=O)[nH]1`, the “viability (% of control)” value is reported as 108%.
With `NC12CC3CC(CC(C3)C1)C2` the “viability (% of control)” value was 89.9%.
In the case of `CC1COc2c(N3CCN(C)CC3)c(F)cc3c(=O)c(C(=O)O)cn1c23` (centres undefined), the “viability (% of control)” value is reported as 108%.
In the case of `CCN1CCCC1CNC(=O)c1cc(S(=O)(=O)CC)c(N)cc1OC` (centres undefined), the “viability (% of control)” value is reported as 110%.
For `CCn1cc(C(=O)O)c(=O)c2cc(F)c(N3CCNC(C)C3)c(F)c21` (centres undefined), the “viability (% of control)” value was 99.2% [at 15.6 µM].
With `CC(C[N+](C)(C)C)OC(N)=O` (centres undefined) the “viability (% of control)” value was 108%.
For `CC(C)(Oc1ccc(C2CC2(Cl)Cl)cc1)C(=O)O` (centres undefined), the “viability (% of control)” value was 98.7%.
For `NC(=O)c1ncn([C@@H]2O[C@H](CO)[C@@H](O)[C@H]2O)n1`, the Potency was 16.6 µM (active).
In the case of `CN(C)CCC=C1c2ccccc2C=Cc2ccccc21`, the Potency is reported as 16.6 µM (active).
For `CC(C)c1ccc2c(c1)c(SC(C)(C)C)c(CC(C)(C)C(=O)O)n2Cc1ccc(Cl)cc1`, the Potency was 23.5 µM (active).
In the case of `CN[C@H](CC(C)C)C(=O)N[C@H]1C(=O)N[C@@H](CC(N)=O)C(=O)N[C@H]2C(=O)N[C@H]3C(=O)N[C@H](C(=O)N[C@H](C(=O)O)c4cc(O)cc(O)c4-c4cc3ccc4O)[C@H](O)c3ccc(c(Cl)c3)Oc3cc2cc(c3O[C@@H]2O[C@H](CO)[C@@H](O)[C@H](O)[C@H]2O[C@H]2C[C@](C)(N)[C@H](O)[C@H](C)O2)Oc2ccc(cc2Cl)[C@H]1O`, the “viability (% of control)” value is reported as 109% [at 15.6 µM].
